Screening data from PubChem.
Rows were chosen to be rich in hits. Some 13% of all compounds tested hit in one or more screens of this group.
Sfp inh: qHTS Assay for Inhibitors of Bacillus subtilis Sfp phosphopantetheinyl transferase (PPTase); Potency, µM, hits mostly inhibitors; 4'-phosphopantetheinyl transferase ffp (Bacillus subtilis), Q9F4F7; Biochemical Sfp PPTase activity, qHTS; AID 1490, 2009; actives 3.5% (n = 310,000);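 note: the enzyme is Sfp with the accession as filed and its product quenches rhodamine fluorescence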
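After 15 min at room temperature with compound, 15 nM Sfp received 5 uM rhodamine-CoA plus 12.5 uM BHQ-2-ybbR (50 mM Hepes pH 7.6, 10 mM MgCl2). Rate came from the fluorescence difference over 30 min, ex 525/em 598 nm.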
LMNA splice mod: qHTS Assay for Modulators of Lamin A Splicing; HeLa LMNA splicing GFP/RFP minigene ratio, 48 h; actives 0.01% (n = 200,000); Potency, µM (titrated, usually from 46.1 µM), actives largely listed as inhibitors; AID 1487, 2009; active = well fitted inhibition curve with a large enough effect in the signal ratio, with a control signal flat, not every such curve was filed as active; inconclusive = small, poorly fitted or top-dose-only effect, or effect the other way, or a change in a side signal; the % refers to the signal ratio
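S3 HeLa cells stably expressing lamin A-EGFP splicing minigene plus DsRed2, 600 cells/well, 48 h compound exposure at 37C. Laser-scanning cytometry; analysed as GFP (500-530 nm)/RFP (575-640 nm) total intensity ratio; 0.5% DMSO vehicle.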
G9a block: qHTS Assay for Inhibitors of Histone Lysine Methyltransferase G9a. Histone-lysine N-methyltransferase EHMT2 (Homo sapiens), Q96KQ7. G9a H3K9 monomethylation, AlphaScreen, 2 h. Potency, µM (series often up to 102 µM), hits mostly inhibitors. actives 8.8% (n = 350,000). AID 504332, 2011; note: nearly all actives have a fitted effect of over 75% in size
Target sequence (Q96KQ7 913-1193 limits assumed): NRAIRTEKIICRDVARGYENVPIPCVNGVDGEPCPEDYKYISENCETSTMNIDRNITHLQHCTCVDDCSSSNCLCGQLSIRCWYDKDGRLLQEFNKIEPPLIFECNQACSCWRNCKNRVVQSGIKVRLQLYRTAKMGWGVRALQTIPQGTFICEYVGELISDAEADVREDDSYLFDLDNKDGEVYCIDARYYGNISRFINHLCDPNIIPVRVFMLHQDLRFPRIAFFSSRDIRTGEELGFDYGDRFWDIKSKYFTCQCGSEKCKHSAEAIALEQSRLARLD
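Step 1: enzyme (final 20 nM) with compound, 15 min RT. Step 2: substrate peptide 500 nM and SAM 20 uM, 2 h RT. Step 3: anti-H3K9me1 antibody and AlphaScreen beads, 10 min, then plate read.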
ALDH1A1 inh: qHTS Assay for Inhibitors of Aldehyde Dehydrogenase 1 (ALDH1A1); Purified ALDH1A1, NADH fluorescence, propionaldehyde substrate; AID 1030, 2008; Potency, µM (series often up to 75.3 µM), usual class: inhibitors; actives 7.3% (n = 220,000); active = well fitted inhibition curve with a large enough effect, not every such curve was filed as active; inconclusive = small, poorly fitted or top-dose-only effect, or another doubt; inactive = no such curve, though single readings can be large or run the other way
miR-21 reporter: qHTS Assay for Modulators of miRNAs and/orActivators of miR-21 | HeLa miR-21 FLuc reporter, luciferase, 48 h | Potency, µM (titrated, usually from 38.3 µM), hits mostly activators | 340,000 tested, under 10 active | AID 2288, 2010;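 note: miR-21 action dims this reporter so a rising signal means less miR-21 action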
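Using DMEM plus 10% FBS, HeLa miR-21-FLuc cells are incubated with test compounds (final up to about 40uM) for 48 hours; firefly luciferase signal is then imaged following reagent-mediated lysis.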
JMJD2E inh: qHTS Assay for Inhibitors of Human Jumonji Domain Containing 2E (JMJD2E); actives 1.6% (n = 230,000); Lysine-specific demethylase 4E (Homo sapiens), B2RXH2; JMJD2E catalytic domain, FDH-coupled NADH fluorescence (FDH is formaldehyde dehydrogenase); Potency, µM (titrated, usually from 57.1 µM), actives largely listed as inhibitors; active = well fitted inhibition curve with a large enough effect, not every such curve was filed as active; inconclusive = small, poorly fitted or top-dose-only effect, or another doubt; inactive = no such curve, though single readings can be large or run the other way; note: nearly all actives have a fitted effect of over 50% in size
Target sequence (B2RXH2 1-337 limits assumed): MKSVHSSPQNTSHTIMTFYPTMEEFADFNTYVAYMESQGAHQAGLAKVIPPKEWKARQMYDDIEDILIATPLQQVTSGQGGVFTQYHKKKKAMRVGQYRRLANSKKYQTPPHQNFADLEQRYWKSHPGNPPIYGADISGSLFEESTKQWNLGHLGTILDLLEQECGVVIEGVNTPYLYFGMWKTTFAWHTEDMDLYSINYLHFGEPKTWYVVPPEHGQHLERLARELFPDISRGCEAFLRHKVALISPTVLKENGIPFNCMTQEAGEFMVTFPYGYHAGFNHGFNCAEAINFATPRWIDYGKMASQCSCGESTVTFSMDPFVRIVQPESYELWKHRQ
Numbers stand for hits; i = inactive; ? = inconclusive; nt = no result shown; [ ] = remark or other dose. Unless noted, calls come from the whole dose curve; as a rule, active = well fitted curve in the direction sought with a large enough effect; inconclusive = small, poorly fitted or top-dose-only effect, or another doubt; inactive = no such curve, though single readings can be large; an effect the other way counts as inactive or inconclusive.

SMILES | Sfp inh | LMNA splice mod | G9a block | ALDH1A1 inh | miR-21 reporter | JMJD2E inh
CCCn1c2ccccc2c2nnc(SC(CC)C(=O)Nc3cc(C)on3)nc21 (stereo not drawn) | i | ? | i | ? | i | i
Cc1ncc(C[n+]2csc(CCOC(=O)CC3C4CC5CC(C4)CC3C5)c2C)c(N)n1 (stereo not drawn) | i | i | 50µM | ? | i | i
COc1ccccc1COn1c(=O)c(-c2ccco2)[n+]([O-])c2ccccc21 | 50µM | i | nt | 22µM | i | ?
Cc1ccc2oc(=O)c3cc(C(=O)NCCCN4CCc5ccccc5C4)sc3c2c1 | i | i | 32µM | ? | i | ?
Cc1c(=O)n(OCc2ccccc2)c2ccccc2[n+]1[O-] | i | i | i | ? | i | ?
O=C(c1ccc(COc2ccccc2[N+](=O)[O-])o1)N1CCCCC1 | i | ? | i | ? | i | i
COc1ccc(NC(=O)N2CC[C@@]3(CCCN(C(=O)c4cc(C(F)(F)F)cc(C(F)(F)F)c4)C3)C2)cc1 | i | nt | i[12.7 µM] | i | nt | nt
O=C(OC1CCOC1=O)c1ccc2ncsc2c1 (stereo not drawn) | i | i | 28.2µM | i | i | i
CCN1CCN(CCCNC(=O)c2ccc(NC(=O)C3=C(C)OCCS3)cc2)CC1 | i | nt | i | nt | i | nt
CS(=O)(=O)N1N=C(c2ccco2)CC1c1ccc(Cl)cc1Cl (stereo not drawn) | 40µM | nt | nt | ? | i | i
O=C(O)CC1S/C(=N/N=C/c2ccc(-c3ccc(Cl)cc3[N+](=O)[O-])o2)NC1=O (stereo not drawn) | 39.8µM | i | 14.1µM | 22.4µM | i | ?
CCN(CC)S(=O)(=O)c1ccc(Cl)c(NC(=O)COC(=O)c2ccc(O)cc2)c1 | i | nt | i | 16µM | i | i
CCc1ccc(N2C(=O)CS(=O)(=O)C23C(=O)N(Cc2ccccc2)c2ccccc23)cc1 (stereo not drawn) | nt | ? | ? | nt | i | nt
CNC(=O)Cn1cc(S(=O)(=O)Cc2ccccc2F)c2ccccc21 | nt | i | i | nt | i | nt
CCCCCCCCC | nt | nt | nt | i | nt | nt
FC(F)Oc1ccc(NC(=S)Nn2cnnc2)cc1 | 22µM | nt | 6.3µM | 7.9µM | i | i
COc1ccc(N2CCN(C(=O)Cc3ccc(-n4c(=O)[nH]c5ccccc5c4=O)cc3)CC2)cc1 | ? | i | ? | i | i | i
COc1cc(/C=C2\C(=N)N3N=C(S(C)(=O)=O)SC3=NC2=O)ccc1OC(=O)c1cccs1 | i | nt | i | nt | i | nt
COc1ccc(-c2n[nH]c(=S)n2-c2ccc(C)cc2)cc1 | ? | nt | 0.89µM | nt | i | i
CC(C)CCOc1ncnc2c1sc1nc3c(cc12)CSC(C)(C)C3 | i | i | ? | 1.12µM | i | i
COc1ccc(O)c(C(=O)c2cnn(C(=O)c3ccc(C)cc3)c2)c1 | nt | nt | i[12.7 µM] | nt | nt | nt
COc1ccc(OC(C)C(=O)NCc2nc(-c3ccc(Cl)cc3)no2)cc1 (stereo not drawn) | nt | nt | i | nt | ? | nt
O=C(Nc1nc2c(F)cccc2s1)c1ccc(S(=O)(=O)N2CCOCC2)cc1 | nt | ? | i | nt | i | nt
C=CCn1c(O)c(/C=C2\C=NN=C2c2ccccc2)sc1=S | i | nt | ? | i | i | i
CCCCCCCCCCCCCCCCC(C(=O)O)C(O)(CC(=O)O)C(=O)O (stereo not drawn) | i | nt | i[12.7 µM] | nt | nt | nt
SMILES | Sfp inh | LMNA splice mod | G9a block | ALDH1A1 inh | miR-21 reporter | JMJD2E inh
O=C(CS(=O)(=O)c1cccc2nsnc12)N1CCN(c2ccccc2)CC1 | nt | i | i | nt | i | nt
CCOCCCNC(=O)Cn1nc(CC)n2c(cc3c(OC)cccc32)c1=O | nt | nt | i | nt | i | nt
COc1cc(CNCCN2CCOCC2)ccc1OCC(=O)NC(C)(C)C | 71µM | nt | ? | i | i | i
Cc1cccc(Cn2cc3c(=O)n(CC(=O)Nc4ccc(C)c(F)c4)nc-3c3cc(F)ccc32)c1 | nt | nt | i | nt | i | nt
CC1CN(CCOc2ccccc2-c2ccccc2)CC(C)O1 (stereo not drawn) | i | i | 14µM | i | i | ?
Oc1ccc(/C=N/N(Cc2ccccc2)c2ccccc2)c(O)c1O | 56µM | nt | 28µM | 10µM | i | 20µM
O=C(CC1(c2ccc(Cl)cc2)C2CC3CC(C2)CC1C3)NCCO (stereo not drawn) | i | nt | i | 13µM | i | i
Cc1sc2nc(C3CC3)nc(N3CCN(C(=O)c4ccc(F)cc4)CC3)c2c1C | i | nt | 45µM | nt | i | nt
COc1ccc(NS(=O)(=O)c2ccc3oc(SC)nc3c2)cc1 | 50µM | nt | 40µM | nt | i | nt
Cc1c(C(=O)NCCN2C(=O)S/C(=C\c3cccnc3)C2=O)cccc1[N+](=O)[O-] | i | nt | i | nt | i | i
COc1cc(CN(C(=O)c2ccc(C)cc2)c2ccccn2)cc(OC)c1OC | nt | i | i | nt | i | nt
O=C(Nc1cccc(-c2nc3ccccc3[nH]2)c1)c1c(F)cccc1F | nt | nt | i | nt | i | nt
O=C(CSc1nc2ncccc2[nH]1)Nc1cc(F)ccc1F | nt | nt | i | nt | i | nt
O=C(Nc1ccc2nc(SCC(=O)N3CCc4ccccc43)sc2c1)c1ccccc1 | nt | i | i | nt | i | nt
Cc1ccc(C)n1-c1ccc(N2CCOCC2)cc1 | i | i | ? | 7.1µM | i | ?
COc1ccc(OC)c(NC(=O)C2CCN(S(=O)(=O)c3ccc4c(c3)CCCC(=O)N4)CC2)c1 | nt | i | i | nt | i | nt
COc1cc(/C=C2\SC(=S)N(NC(=O)c3ccncc3)C2=O)ccc1O | i | nt | 45µM | nt | i | i
Cc1cc2c(Nc3cccc(O)c3)ncnc2s1 | i | nt | nt | nt | i | nt
O=C(O)C1CCN(C(=O)c2ccccc2N2C(=O)[C@@H]3Cc4c([nH]c5ccccc45)C(c4cccc(Cl)c4)N3C2=O)CC1 (stereo partly drawn) | i | nt | i[12.7 µM] | nt | i | nt
Nc1ccccc1S(N)(=O)=O | i | ? | i | i | nt | i
CCOC(=O)c1[nH]c2ccc(OC)cc2c1NC(=O)C(C)N1CCSCC1 (stereo not drawn) | i | ? | ? | ? | i | ?
CC(C)[C@@H]1NC(=O)c2cc([N+](=O)[O-])cc(F)c2NCCC[C@@H](C(N)=O)NC(=O)[C@H](CO)NC1=O | i | i | 39.8µM | i | i | i
CSc1ccc(S(=O)(=O)Nc2ccc(F)cc2)cc1 | i | i | i | ? | i | i
COc1ccc(-c2cc(C(C)=O)c(C)n2CCC(=O)NCc2ccc(F)cc2)cc1 | nt | i | ? | nt | i | nt
O=C(CCN1CCCCC1)NNC(=S)NC(=O)c1ccc(Br)cc1 | i | nt | 11µM | 28µM | i | i
SMILES | Sfp inh | LMNA splice mod | G9a block | ALDH1A1 inh | miR-21 reporter | JMJD2E inh
N/C(=N\OS(=O)(=O)c1ccc2ccccc2c1)c1ccccn1 | 63µM | i | 5µM | ? | i | ?
CCc1noc(C)c1C(=O)NC1CC(C)(C)Cc2c1cnn2-c1ccccc1 (stereo not drawn) | i | nt | i | nt | i | nt
CC(C)Cn1c(-c2ccc(Br)o2)n[nH]c1=S | i | ? | 1.8µM | 10µM | i | ?
COc1ccc(-c2cc(C(=O)N/N=C/c3ccc(O)cc3)[nH]n2)cc1 | nt | nt | nt | 13µM | nt | nt
CCN(c1ccc(Cl)cc1)S(=O)(=O)c1nnc(NC(=O)c2ccccc2C)s1 | nt | i | i | nt | i | nt
CCOc1ccc(-c2c[n+]3c(n2-c2ccccc2)CCCCC3)cc1 | i | ? | i | i | i | i
